Bioassay records (PubChem)
BioA inh: M. tuberculosis BioA enzyme inhibitors, primary screen, biochemical, plate reader, single point, HTS; hit rate 0.096% among 360,000; inhibition, % at 9.99 µM; AID 602481, 2012; purified M. tuberculosis BioA enzyme; in the data active = inhibition above about 40%; inconclusive = no clear call, values can overlap the other calls
Mtb hypoxia rep: PubChem AID 1159583. M. tuberculosis hypoxia-regulated fluorescent reporter, fluorescence. fluorescence inhibition, % (concentration not given with the values). hit rate 0.1% among 300,000; in the data active = fluorescence inhibition mostly above about 23%, no sharp cut-off; inactive = mostly below about 17%
Mtb FBA inh: Mtb FBA enzyme inhibitors, primary screen, biochemical, fluorescence, strain H37Rv; hit rate 2.3% among 360,000; inhibition, % at 1 µM; Fructose-bisphosphate aldolase (Mycobacterium tuberculosis (strain ATCC 25618 / H37Rv)), …; AID 588726, 2011; purified M. tuberculosis FBA, fluorescence read-out; in the data active = inhibition above about 27%;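 note: 0% = vehicle and 100% = reference inhibitor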
Target sequence (P9WQA3 whole entry, looked up): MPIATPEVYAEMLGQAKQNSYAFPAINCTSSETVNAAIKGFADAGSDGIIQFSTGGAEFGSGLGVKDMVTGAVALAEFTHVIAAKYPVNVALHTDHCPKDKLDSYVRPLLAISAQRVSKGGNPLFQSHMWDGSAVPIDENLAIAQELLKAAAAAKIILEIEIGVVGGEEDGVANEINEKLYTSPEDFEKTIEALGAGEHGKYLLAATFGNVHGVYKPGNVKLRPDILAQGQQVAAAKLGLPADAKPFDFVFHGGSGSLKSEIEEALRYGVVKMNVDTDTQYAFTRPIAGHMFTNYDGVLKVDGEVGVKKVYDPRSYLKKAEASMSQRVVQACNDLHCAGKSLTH
GDH-TPI inh: GDH-TPI coupling enzyme inhibitors, primary screen, artefact control for M. tuberculosis FBA inhibitor project, biochemical, absorbance, full deck. GDH-TPI coupled enzyme counterscreen, NADH absorbance. inhibition, % at 4.8 µM. hit rate 1.2% among 360,000. AID 588335, 2011; in the data active = inhibition above about 30%;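 note: 0% = DMSO wells and 100% = wells lacking the enzyme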
FadD28 binding: inhibitors of FadD28 bisubstrate probe binding, primary screen, biochemical, fluorescence polarization, single point; hit rate 0.22% among 360,000; AID 588549, 2011; inhibition, % at 12.5 µM; in the data active = inhibition above about 8.5%, passing the limit was not always enough; inconclusive = no clear call, values can overlap the other calls
The depositor's hits bear a star; ? = inconclusive; . = no result given; + = active, no number. This is a sample that favours compounds with a hit; in the whole collection about 2.9% have one here.

SMILES	BioA inh	Mtb hypoxia rep	Mtb FBA inh	GDH-TPI inh	FadD28 binding
O=C(CSc1ccc(Cl)cc1)N1CCOCC1	-2.6	.	-10.8	-3.1	14.7*
Cc1c(NC(=S)N/N=C/c2cc([N+](=O)[O-])ccc2O)c(=O)n(-c2ccccc2)n1C	-0.4	.	-10.8	49.4*	1.9
O=C(O)c1cccc(CN2C(=O)S/C(=C/c3cccc([N+](=O)[O-])c3)C2=O)c1	.	10.7	0.8	44.3*	-2.4
O=C(C[C@H]1CC[C@@H]2[C@H](COC[C@H](O)CN2Cc2ccccc2)O1)NCCCN1CCOCC1	0.1	.	.	.	.
CC1=CC(c2ccccc2)n2ncnc2N1 (stereo not drawn)	1.5	-3.7	5.4	7.8	-4.7
CC(/C=C/c1ccco1)=NNC(=O)c1cccc(Cl)c1	.	2.1	.	.	.
Cc1ccc(-c2nc(C#N)c(N3CCC(C(N)=O)CC3)o2)cc1	-1.6	5.4	178.7*	15.1	0.7
CCS(=O)(=O)Nc1ccc2c(c1)C(=O)N(C)[C@H]1CC[C@@H](CC(=O)NCc3ccccc3F)O[C@H]1CO2	-0.7	.	.	.	.
CCN(CC)S(=O)(=O)c1ccc2nc(NC(=O)c3cccs3)sc2c1	-3.0	.	19.4	35.5*	-4.5
CC(=NCc1ccccc1)c1ccccc1O	.	.	-1.9	5.8	-0.3
Cn1cnc2c(N/N=C/c3cccs3)ncnc21	-0.8	.	-1.8	39.1*	-2.4
CCCNC(=O)N1CC[C@@H]2[C@H]1c1cc(-c3ccc(F)cc3)ccc1N(C)[C@H]2CO	0.1	.	.	.	.
CCOC(=O)/C(C#N)=C1/C=CN(C)C(C)=N1	-0.6	-2.1	-2.0	67.3*	-1.3
Cn1cc(/C=N/NC(=O)c2ccccc2O)c2ccccc21	0.6	.	2.1	58.7*	3.0
Cc1ccc(C(C(=O)NCC2CCCO2)N(C(=O)c2snc(C(N)=O)c2N)c2ccccc2)o1 (stereo not drawn)	-0.4	12.4	11.9	14.2	.
O=C1c2ccccc2NC(c2ccncc2)N1c1ccccn1 (stereo not drawn)	0.9	9.4	53.6*	3.1	-1.6
O=C(Cn1nnc(-c2ccc(F)cc2)n1)Nc1cccc(S(=O)(=O)N2CCCC2)c1	-2.4	34.5*	0.1	5.6	-1.8
CC=C(C)C(=O)OC1c2c(ccc3ccc(=O)oc23)OC1C(C)(C)OC(C)=O (stereo not drawn)	.	4.3	.	.	.
COc1cc2c(cc1OC)-c1cc(Nc3ccc(N(C)C)cc3)nc(=O)n1CC2	.	8.9	4.9	17.7	-1.5
Cc1ccc(NC(=O)Nc2ccno2)cc1	1.0	89.3*	2.5	8.1	-0.8
Cc1cccn2c(=O)c(/C=C(\C#N)C(N)=O)c(N3CCN(Cc4ccc5c(c4)OCO5)CC3)nc12	-2.4	.	33.3*	15.5	-5.9
COCC(=O)Nc1ccc2c(c1)[C@@H]1C[C@H](CC(=O)NCc3ccc4c(c3)OCO4)O[C@@H](CO)[C@@H]1O2	-0.5	.	.	.	.
CC(C)OC(=O)N(C)C[C@H]1OCc2ccccc2-c2ccccc2C(=O)N([C@H](C)CO)C[C@H]1C	0.3	.	.	.	.
O=C1C=CC(=O)c2c(O)c(CO)c(CO)c(O)c21	.	.	2.1	9.5	18.3*
CCOC(=O)c1c(-c2ccc(OC)cc2)oc2ccc(O)cc12	-1.3	12.7	4.1	6.3	-3.4
O=C(NC1CCCC1)[C@@H]1[C@@H](CO)[C@@H]2Cn3c(ccc(-c4cccnc4)c3=O)[C@@H]2N1CCc1ccccc1	9.1	.	.	.	.
CCCc1cc(=O)oc2c(C)c(OCC(=O)N3CCC(C(N)=O)CC3)ccc12	-0.5	.	24.3	25.5	0.4
COc1ccc(C(=O)Nc2nc(C)c(C(=O)N(C)C)s2)cc1OC	0.4	10.4	1.6	17.7	-0.1
C[C@H](CO)N1C[C@H](C)[C@@H](CN(C)C(=O)c2cccnc2)Oc2ncc(C3=CCCCC3)cc2C1=O	5.3	.	.	.	.
C=CCSc1nnc(-c2ccccc2N=Cc2c(C)[nH]n(-c3ccccc3)c2=O)c(=O)[nH]1	-0.2	.	0.2	42.8*	-2.4
